{"source": "PubChem BioAssay AID372", "about": "(MTDP, 2006)", "note": "Hit rate of the full screen: of about 100,000 compounds, about 770 (0.77%) were called active. The sample as a whole holds a higher share of actives than the screen did. Unmarked numbers belong to inactive results. Rule as the data show it: active = inhibition above about 50%; inactive = the rest."}
{"biological_target": "Gag-Pol polyprotein (Human immunodeficiency virus type 1 group M subtype B (isolate HXB2)) (UniProt P04585)", "assay": "RNase H inhibition, HIV 1 Gag Pol polyprotein, FRET biochemical assay, screening (AID 372)", "settings": "HIV-1 RT RNase H, FRET RNA/DNA substrate fluorescence; at 10 µM; active compounds read high"}
{"smiles": "COc1ccc(-c2csc(/C(C#N)=C/c3ccc(O)c(O)c3)n2)cc1OC", "inhibition": "84% (active)"}
{"smiles": "COC(=O)C1=C(C)NC(=O)/C1=C\\c1ccccc1", "inhibition": "8%"}
{"smiles": "Cc1ccc(N(CC(=O)O)S(=O)(=O)c2ccccc2)cc1Cl", "inhibition": "4%"}
{"smiles": "CC(=O)c1cccc(NC(=O)c2ccc(-c3ccccc3[N+](=O)[O-])o2)c1", "inhibition": "13%"}
{"smiles": "O=C(Nc1ccc2nn(-c3ccc(F)cc3)nc2c1)c1ccc([N+](=O)[O-])cc1", "inhibition": "16%"}
{"smiles": "Cc1ccc2nc(-c3ccc(NC(=S)NC(=O)c4ccccc4F)cc3)sc2c1", "inhibition": "52% (active)"}
{"smiles": "COc1cccc(Nc2c([N+](=O)[O-])c(=O)n(-c3ccccc3)c3ccccc23)c1", "inhibition": "15%"}
{"smiles": "COC(=O)c1ccccc1NS(=O)(=O)c1ccccc1", "inhibition": "57% (active)"}
{"smiles": "CC(C)(C)c1ccc(C(=O)Nc2ccc(NC(=O)c3sc4ccccc4c3Cl)cc2)cc1", "inhibition": "24%"}
{"smiles": "Cc1ccccc1N1C(=O)/C(=C/c2ccc(I)o2)C(=O)NC1=S", "inhibition": "18%"}
{"smiles": "O=C1C2C3C=CC(CC3)C2C(=O)N1/N=C/c1ccccc1O", "note": "(stereo not given)", "inhibition": "0%"}
{"smiles": "COc1cc(/C=C(\\C#N)c2nc3ccccc3s2)cc(Br)c1O", "inhibition": "5%"}
{"smiles": "O=C(Nc1ccc(Cl)c(Cl)c1)OCCOc1ccccc1Cl", "inhibition": "48%"}
{"smiles": "Cc1c(NC(=O)COc2ccc(Cl)cc2Cl)cccc1[N+](=O)[O-]", "inhibition": "15%"}
{"smiles": "CCN(CC)CCOc1ccccc1C", "inhibition": "3%"}
{"smiles": "O=C(c1cc(-c2ccccc2)nc2ccccc12)N1CCc2ccccc2C1", "inhibition": "9%"}
{"smiles": "O=C(COc1ccc(Cl)cc1)Nc1ncc(S(=O)(=O)c2ccc([N+](=O)[O-])cc2)s1", "inhibition": "12%"}
{"smiles": "O=C1NC(=O)N(c2cccc3ccccc23)C(=O)/C1=C/c1ccc(O)c(O)c1", "inhibition": "22%"}
{"smiles": "O=S(=O)(CCc1nnc(-c2ccc(Br)cc2)o1)c1ccc(Cl)cc1", "inhibition": "2%"}
{"smiles": "Cc1ccc(C(C)C)c(OCC(=O)N2CCN(c3ccc([N+](=O)[O-])cc3Cl)CC2)c1", "inhibition": "21%"}
{"smiles": "Cc1c(O)ccc(C(=O)Cc2ccccc2Cl)c1O", "inhibition": "10%"}
{"smiles": "Cc1ccc(C)n1-c1ccc(C(=O)O)cc1O", "inhibition": "8%"}
{"smiles": "CCOc1cc(C(=S)N2CCCCC2)cc(I)c1O", "inhibition": "59% (active)"}
{"smiles": "Cc1ccc2oc(-c3ccc(C)c(NC(=O)c4cccc(Cl)c4Cl)c3)nc2c1", "inhibition": "54% (active)"}
{"smiles": "O=C(Nc1ccc2nn(-c3ccc(Cl)cc3)nc2c1)c1ccc([N+](=O)[O-])cc1", "inhibition": "31%"}
{"smiles": "O=C(/C=C/c1ccccc1)N1CCN(c2ccccc2)CC1", "inhibition": "0%"}
{"smiles": "COc1ccc(C(=O)N/C(=C\\c2cc(OC)c(OC)cc2[N+](=O)[O-])C(=O)Nc2ccc(C)cc2C)cc1", "inhibition": "18%"}
{"smiles": "Cc1ccc(C(=O)NC(=S)Nc2ccc3oc(-c4ccc(Cl)cc4)nc3c2)cc1C", "inhibition": "8%"}
{"smiles": "Cc1cccc(N2CCN(C(=O)c3c(-c4ccccc4Cl)noc3C)CC2)c1C", "inhibition": "9%"}
{"smiles": "COc1ccc2c(c1)-c1c(ssc1=S)C(C)(C)N2C(=O)c1ccc(OC)c(OC)c1", "inhibition": "4%"}
{"smiles": "O=C(O)c1ccc(Nc2ccnc3cc(Cl)ccc23)cc1", "inhibition": "3%"}
{"smiles": "N#C/C(=C\\c1cc(Br)ccc1OCc1ccccc1)C(N)=O", "inhibition": "10%"}
{"smiles": "COc1ccc(C2=CC(=O)C=CC2=O)cc1", "inhibition": "75% (active)"}
{"smiles": "CCOc1cc(/C=C2\\SC(=S)N(/N=C/c3ccc(O)c(OCC)c3)C2=O)ccc1O", "inhibition": "20%"}
{"smiles": "CSc1nc(-c2ccccc2)c(C#N)c(=O)n1C", "inhibition": "15%"}
{"smiles": "CCc1nn(-c2ccccc2)c2nc(-c3ccccc3C)c3cc(OC)c(OC)cc3c12", "inhibition": "13%"}
{"smiles": "COc1ccc(C2CC(=O)C3=C(C2)NC(C)=C(C(=O)OCc2ccccc2)C3c2cc(OC)c(OC)c(OC)c2)cc1", "note": "(stereo not given)", "inhibition": "10%"}
{"smiles": "COc1ccc(CNC(=O)C(=O)Nc2ccccc2OC)cc1", "inhibition": "44%"}
{"smiles": "Cc1ccc(-n2nc3ccc(NC(=O)c4ccc([N+](=O)[O-])c(C)c4)cc3n2)cc1Cl", "inhibition": "44%"}
{"smiles": "COc1ccc(C2CC(c3ccc(Cl)cc3)=NN2c2nc(-c3cccc(N4C(=O)c5ccccc5C4=O)c3)cs2)cc1OC", "note": "(stereo not given)", "inhibition": "53% (active)"}
{"smiles": "CCOC(=O)C1=C(CC)OC(N)=C(C#N)C1c1cccs1", "note": "(stereo not given)", "inhibition": "30%"}
{"smiles": "COc1ccc(/C=C/C(=O)Nc2ccc(I)cc2)cc1OC", "inhibition": "16%"}
{"smiles": "O=c1[nH]c(-c2cccc(O)c2)nc2sc3c(c12)CCCC3", "inhibition": "22%"}
{"smiles": "CCN(CC)CCN1C(=O)C(=O)/C(=C(/O)c2ccccc2)C1c1cccc([N+](=O)[O-])c1", "note": "(stereo not given)", "inhibition": "1%"}
{"smiles": "COc1ccc(/C=C2\\SC(=O)N(Cc3ccccc3)C2=O)cc1OC", "inhibition": "44%"}
{"smiles": "O=C1NC(=S)N(c2ccccc2)C(=O)/C1=C/c1cccn1-c1ccc(Cl)cc1", "inhibition": "52% (active)"}
{"smiles": "CCN1C(=O)/C(=C\\c2ccc(O)c(OC)c2)SC1=S", "inhibition": "36%"}
{"smiles": "Cc1cccc(OC(=O)c2cccc([N+](=O)[O-])c2)c1", "inhibition": "6%"}
{"smiles": "O=C(c1c(Cl)cccc1Cl)N1CCN(c2ccc(Cl)cc2)CC1", "inhibition": "9%"}
{"smiles": "COc1cc(C(=S)N2CCCCC2)cc(Br)c1O", "inhibition": "37%"}
{"smiles": "O=C(Cc1ccc(Cl)cc1)Nc1cccc(-c2nc3cc(Cl)cc(Cl)c3o2)c1", "inhibition": "2%"}
{"smiles": "O=C(c1c(Cl)cccc1Cl)N1CCN(c2ccccc2)CC1", "inhibition": "6%"}
{"smiles": "Oc1ccc2c(c1)C1CCCCC1(N1CCCCC1)O2", "note": "(stereo not given)", "inhibition": "0%"}
{"smiles": "COc1ccc(Cl)cc1/C=C1\\C(=O)NC(=S)N(c2cccc(Cl)c2Cl)C1=O", "inhibition": "8%"}
{"smiles": "O=C(NN1C(=O)/C(=C/c2ccc(Br)cc2)SC1=S)c1ccncc1", "inhibition": "5%"}
{"smiles": "O=C1C(=O)N(c2ccc(Br)cn2)C(c2ccccc2[N+](=O)[O-])/C1=C(/O)c1ccccc1", "note": "(stereo not given)", "inhibition": "4%"}
{"smiles": "Oc1ccc(/C=N/Nc2nncc(-c3ccccc3)n2)cc1", "inhibition": "5%"}
{"smiles": "O=C(CSc1nc2ccccc2s1)NNC(=S)Nc1ccc(Cl)cc1", "inhibition": "65% (active)"}
{"smiles": "CC(C)c1ccccc1OCCCCN1CCCCC1", "inhibition": "8%"}
{"smiles": "Cc1ccc(NCC(=O)N/N=C\\c2c(Br)cc(Br)c(O)c2Br)cc1", "inhibition": "17%"}
{"smiles": "Cc1cccc(/C=C2\\C(=O)NC(=O)N(c3cccc(Br)c3)C2=O)c1", "inhibition": "10%"}
{"smiles": "COc1ccc(OCC(=O)Nc2cccc(-c3nc4ccccc4s3)c2)cc1", "inhibition": "7%"}
{"smiles": "O=C(Cn1c(NCCCO)nc2ccccc21)c1ccc(Br)s1", "inhibition": "11%"}
{"smiles": "Oc1ccc(N=Cc2ccc(O)c(O)c2)cc1", "inhibition": "70% (active)"}
{"smiles": "Cc1cccc(/C=N/NC(=O)c2cc(O)cc(O)c2)c1", "inhibition": "0%"}
{"smiles": "COc1cccc(/C=C2\\C(=O)NC(=O)N(c3ccc(Cl)c(Cl)c3)C2=O)c1", "inhibition": "1%"}
{"smiles": "COc1cc(/C=C2\\C(=O)N(c3ccc(S(N)(=O)=O)cc3)N=C2C)ccc1OCc1ccccc1", "inhibition": "53% (active)"}
{"smiles": "Cc1ccc(-n2nc3cc(C)c(NC(=O)c4cccc([N+](=O)[O-])c4C)cc3n2)cc1", "inhibition": "51% (active)"}
{"smiles": "O=C1c2ccccc2C(=O)N1CCc1nc2ccccc2c(=O)n1-c1ccccn1", "inhibition": "61% (active)"}
{"smiles": "O=C(N/N=C/c1ccc(/C=N/NC(=O)c2ccc([N+](=O)[O-])cc2)cc1)c1ccc([N+](=O)[O-])cc1", "inhibition": "0%"}
{"smiles": "CCOc1cc(/C=C2\\SC(N)=NC2=O)ccc1OCCOc1ccc(Cl)c(C)c1", "inhibition": "30%"}
{"smiles": "CC(=O)C1=C(O)C(=O)N(Cc2ccccc2)C1c1ccc([N+](=O)[O-])cc1", "note": "(stereo not given)", "inhibition": "12%"}
{"smiles": "CCCOc1ccc(/C=C2\\C(=O)N(c3ccc(S(N)(=O)=O)cc3)N=C2C)cc1OC", "inhibition": "6%"}
{"smiles": "CCOc1ccc(N(CC(N)=O)S(=O)(=O)c2ccc(SC)cc2)cc1", "inhibition": "0%"}
{"smiles": "C=CCN1C(=O)/C(=C/c2cc([N+](=O)[O-])ccc2OC)SC1=S", "inhibition": "3%"}
{"smiles": "O=C1NC(=O)N(c2cccc(Br)c2)C(=O)/C1=C/c1cc(Cl)c(O)c(Cl)c1", "inhibition": "10%"}
{"smiles": "CCOC(=O)C1=C(C)N=c2s/c(=C\\c3ccc(OC)c(Br)c3)c(=O)n2C1c1ccccc1Cl", "note": "(stereo not given)", "inhibition": "29%"}
{"smiles": "O=C(c1ccc(Cl)c(Cl)c1)c1ccc(N2CCOCC2)c([N+](=O)[O-])c1", "inhibition": "54% (active)"}
{"smiles": "O=C(N/N=C/c1ccc(OC2CSC2)cc1)c1ccccc1", "inhibition": "6%"}
{"smiles": "O=C(CN1C(=O)c2cccc3cccc(c23)C1=O)NCc1ccc2c(c1)OCO2", "inhibition": "5%"}
{"smiles": "O=C(Nc1ccccc1-c1nc2ccccc2[nH]1)c1ccc([N+](=O)[O-])cc1", "inhibition": "44%"}
{"smiles": "Cc1cccc(-c2nc3cc(NC(=O)c4sc5ccccc5c4Cl)ccc3o2)c1", "inhibition": "37%"}
{"smiles": "CC(=O)Nc1ccc(NS(=O)(=O)c2ccc(C)cc2C)cc1", "inhibition": "2%"}
{"smiles": "Cc1nc(SCC(=O)c2ccc(O)c(O)c2)c(C#N)c(CC(C)C)c1C(N)=O", "inhibition": "51% (active)"}
{"smiles": "COc1cc(CN2CCN(Cc3ccc(OC)c(OC)c3OC)CC2)cc(OC)c1OC", "inhibition": "4%"}
{"smiles": "CCN1C(=O)/C(=C/c2cc(Cl)cc(Cl)c2OCCOc2ccccc2OC)SC1=S", "inhibition": "7%"}
{"smiles": "O=C(COc1ccc2ccccc2c1)N/N=C/c1ccccc1", "inhibition": "4%"}
{"smiles": "COc1ccc(CSCC(=O)N/N=C/c2ccccc2O)cc1", "inhibition": "14%"}
{"smiles": "COc1cc(/C=C2\\SC(=S)N(NC(=O)c3ccc(O)c(OC)c3)C2=O)ccc1O", "inhibition": "34%"}
{"smiles": "COc1ccc(/C=C2\\SC(=S)N(C3CCCCC3)C2=O)cc1O", "inhibition": "5%"}
{"smiles": "CC(C)=NNC(=O)/C(=C/C=C/c1ccccc1)NC(=O)c1ccccc1", "inhibition": "7%"}
{"smiles": "Cc1cc(C)c(OCCCCN2CCC(C)CC2)c(C)c1", "inhibition": "10%"}
{"smiles": "O=C(O)CCCN1C(=O)/C(=C/c2cccc(Br)c2)SC1=S", "inhibition": "10%"}
{"smiles": "COc1ccc(-c2ccccc2)cc1NCc1c2ccccc2cc2ccccc12", "inhibition": "2%"}
{"smiles": "Cc1ccc(C(=O)Nc2sc3c(c2C(N)=O)CCCCCC3)cc1", "inhibition": "32%"}
